Screens as filed in PubChem.
This is a sample that favours compounds with a hit; in the whole collection about 7.6% have one here.
HCV NS3h FP = hepatitis C NS3 helicase inhibition, primary screen; 16,000 compounds, 1.6% hits; inhibition, % at 100 µM; NS3h Cy5-dT15 DNA binding, fluorescence polarization;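 active = inhibition above the average over every tested compound plus 3 SD, cut at about 40% in these data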
Cy5 interf NS3h = counter-screen for HCV NS3 helicase inhibitors: fluorescence interference; Cy5-dT15 DNA with NS3h; actives lie on both sides; signal over control mean, under 1 quenches; fluorescence interference ratio at 100 µM; AID 720488; 16,000 compounds, 6% hits;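 active = compound fluorescence over control fluorescence at most 0.8, a quencher, or at least a set upper limit, an enhancer; inactive = ratio between 0.8 and the set upper limit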
HCV NS3h conf = hepatitis C NS3 helicase inhibition, confirmation; AID 720485; shares compounds with HCV NS3h FP; inhibition, % at 100 µM; NS3h binding to Cy5-dT15 DNA, fluorescence polarization; 240 compounds, 20% hits;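 active = percent inhibition of 50% or more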
SSB FP counter = disrupts E. coli SSB binding to DNA in counter-screen; 240 compounds, 40% hits; shares compounds with HCV NS3h FP; inhibition, % at 100 µM; AID 720486; E. coli SSB binding Cy5-dT15, fluorescence polarization;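 active = inhibition of at least 50%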;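 note: displacers lower Cy5 polarization so higher inhibition means more SSB displaced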
Target sequence (P0AGE0 whole entry, looked up): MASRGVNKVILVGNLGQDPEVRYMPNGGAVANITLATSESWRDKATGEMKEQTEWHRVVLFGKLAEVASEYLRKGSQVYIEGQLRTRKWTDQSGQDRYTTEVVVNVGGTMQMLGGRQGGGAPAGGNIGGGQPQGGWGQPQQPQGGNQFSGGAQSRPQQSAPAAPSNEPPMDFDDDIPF
Cy5 SSB fluor CB = enhances or quenches Cy5-DNA fluorescence with E. coli SSB; shares compounds with HCV NS3h FP; Cy5-dT15/E. coli SSB fluorescence interference; actives lie on both sides; 240 compounds, 8% hits; fluorescence interference ratio at 100 µM; AID 720487;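 active = fluorescence interference ratio at or above 1.2, signal boosting, or at or below 0.8, signal quenching; inactive = ratio between 0.8 and 1.2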;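 note: ratio of compound well signal to mean negative control signal so 1 means no effect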
Cy5 fluor confirm = Cy5 fluorescence interference, confirmation counter-screen; Cy5-dT15 DNA/NS3h fluorescence interference counterscreen; fluorescence interference ratio at 100 µM, hits read low; shares compounds with HCV NS3h FP; 240 compounds, 44% hits;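 active = fluorescence interference ratio at or below 0.8 quencher or at or above a set limitenhancer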;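 note: ratio of compound fluorescence to mean of negative controls so 1 means no interference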
Active calls of the source: *; · = no result shown.

SMILES | HCV NS3h FP | Cy5 interf NS3h | HCV NS3h conf | SSB FP counter | Cy5 SSB fluor CB | Cy5 fluor confirm
COc1ccc(CCN2C(=O)/C(=C/c3c(NCCCn4ccnc4)nc4c(C)cccn4c3=O)SC2=S)cc1OC | 7 | 0.89 | · | · | · | ·
O=C1C(=O)N(c2cccc(Cl)c2)C(c2ccc(F)cc2)C1=C(O)c1ccccc1 (stereo not drawn) | 11 | 1 | · | · | · | ·
CCN(CC)c1ccc(/C=C2\C(=O)NC(=O)N(Cc3ccccc3)C2=O)c(OC)c1 | 79* | 3* | 36 | 48 | 2.2* | 1.7*
CC(=O)N(C)C1=C(Cl)C(=O)c2ccccc2C1=O | 90* | 0.85 | 85* | 0 | 0.97 | 0.97
COc1cc(/C=C2/SC(=S)NC2=O)ccc1OC(=O)c1ccccc1Br | 42* | 1.1 | 8 | 2 | 1 | 0.78*
Cc1cccc(OCC(=O)Nc2ccc3c(c2)OCO3)c1C | 13 | 0.95 | · | · | · | ·
CCOc1ccc2ccccc2c1C=C1C(=O)NC(=S)NC1=O | 44* | 0.89 | 19 | 39 | 0.94 | 0.97
CC(C)(C)C(=O)Nc1ccc(-c2nc3ccccc3o2)cc1 | 0 | 1 | · | · | · | ·
Cc1ccc(N(CC(=O)Nc2ccc(Oc3ccccc3)cc2)S(C)(=O)=O)cc1Cl | 16 | 1 | · | · | · | ·
Cc1ccc(C(=O)O)cc1N1C(=O)C2C3C=CC(C3)C2C1=O (stereo not drawn) | -3 | 1.1 | · | · | · | ·
O=C1NC(=O)N(c2ccc(Cl)cc2)C(=O)/C1=C/c1cc(Br)c(O)c([N+](=O)[O-])c1 | 22 | 1.1 | 43 | 76* | 0.91 | 0.81
N#CC(C#N)=Cc1cn(-c2ccccc2)nc1-c1cc2ccccc2oc1=O | 16 | 1 | · | · | · | ·
CSc1ccccc1N1C(=O)C=CC1=O | 22 | 1 | 41 | -2 | 0.97 | 0.75*
COC(=O)CN(c1ccc(OC)cc1OC)S(=O)(=O)c1ccc(C)cc1 | 12 | 0.9 | · | · | · | ·
CCN(CC)CCN1C(=O)c2ccccc2NC1c1cccc(F)c1 (stereo not drawn) | 41* | 1.1 | 4 | 10 | 0.94 | 0.96
Cc1cc(C(=O)NCCC(C)C)ccc1[N+](=O)[O-] | 9 | 1 | · | · | · | ·
CC(=O)c1ccc(-n2c(C)ccc2-c2ccccc2)cc1 | 6 | 1 | · | · | · | ·
O=C1ON=C(c2ccccc2)/C1=C\c1ccc(OCc2ccccc2)cc1 | 40 | 1 | 3 | 9 | 0.96 | 0.75*
COc1cc([N+](=O)[O-])ccc1-c1ccc(/C=C2\C(=O)NC(=S)N(c3ccc(Cl)cc3)C2=O)o1 | 17 | 1 | · | · | · | ·
O=C(NC(=S)Nc1ccc(NC(=O)c2ccccc2)cc1)c1ccc(Cl)cc1 | 10 | 1 | · | · | · | ·
O=C1/C(=C\c2ccc(N3N=C(c4ccccc4)CC3c3ccccc3)cc2)SC(=S)N1C1CCS(=O)(=O)C1 (stereo not drawn) | 53* | 1.2* | 29 | 32 | 1 | 0.87
O=C(COc1ccccc1)Nc1ccccc1C(=O)Nc1ccc(C(=O)O)cc1 | 1 | 1 | · | · | · | ·
CCOC(=O)COc1ccc(/C=C2/C(=O)NN(c3ccc(I)cc3)C2=O)cc1OC | 3 | 0.88 | · | · | · | ·
CCOC(=O)C1=C(C)N=C2SCCC(=O)N2C1c1cccc([N+](=O)[O-])c1 (stereo not drawn) | 9 | 0.99 | · | · | · | ·
COc1cccc(/C=C/C(=O)c2ccc(F)cc2)c1 | 5 | 0.89 | · | · | · | ·
SMILES | HCV NS3h FP | Cy5 interf NS3h | HCV NS3h conf | SSB FP counter | Cy5 SSB fluor CB | Cy5 fluor confirm
O=C(O)CN1C(=O)/C(=C/c2ccc(OC(=O)c3ccccc3I)cc2)SC1=S | 62* | 1 | 31 | 26 | 0.93 | 0.76*
Cc1ccc2oc(Nc3nc(C)cc(=O)[nH]3)nc2c1 | 8 | 1 | · | · | · | ·
O=C(c1ccc(Cl)c([N+](=O)[O-])c1)N1CCC(Cc2ccccc2)CC1 | 2 | 0.85 | · | · | · | ·
O=C1/C(=C\c2cccc(C(F)(F)F)c2)SC(=S)N1c1cccc(Cl)c1 | 7 | 1.1 | · | · | · | ·
O=C1NC(=O)C(=Cc2cccc(OCc3ccc(Cl)cc3Cl)c2)C(=O)N1 | 38 | 1 | 23 | 17 | 1 | 0.74*
NC(=O)c1ccc(NC(=O)c2ccccc2[N+](=O)[O-])cc1 | -7 | 0.97 | · | · | · | ·
O=C(Nc1ccc(-c2nc3ccccc3o2)c(O)c1)c1ccc(-c2cccc(Cl)c2)o1 | -38 | 1.2 | · | · | · | ·
O=C(NC(O)C(Cl)(Cl)Cl)c1ccc([N+](=O)[O-])cc1 (stereo not drawn) | 39 | 1 | -2 | 5 | 1 | 0.78*
O=C(Nc1ccc(F)c([N+](=O)[O-])c1)c1cccc(OCc2ccccc2)c1 | -2 | 0.99 | · | · | · | ·
CCN(CC)c1ccc(/C=C2/C(=O)NC(=O)N(c3ccccc3)C2=O)cc1 | 86* | 3.2* | 30 | 26 | 1.6* | 1.8*
COc1ccc(C(=O)Nc2ccc([N+](=O)[O-])cc2C)cc1 | 11 | 1.1 | · | · | · | ·
COc1c(Cl)cc(C(=O)Nc2ccc(N3CCOCC3)cc2)cc1Cl | 4 | 0.93 | · | · | · | ·
O=C1NC(=O)N(c2cccc(F)c2)C(=O)/C1=C/c1ccc(OCc2cccc(C(=O)O)c2)cc1 | 41* | 1 | 13 | 39 | 0.95 | 0.75*
Cc1ccccc1-n1c(O)c(C=C2C=CC=N2)c(=O)[nH]c1=S | 63* | 0.75* | 58* | 140* | 0.72* | 0.74*
COCCCN1C(=O)/C(=C/c2ccc(N(C)C)cc2)SC1=S | 31 | 1 | · | · | · | ·
Cc1ccc(C)n1-c1ccc(C(=O)O)c(O)c1 | 90* | 1.3* | 101* | 99* | 0.92 | 0.98
COC(=O)c1c(C)oc2ccc(OCC(N)=O)cc12 | 6 | 1 | · | · | · | ·
COc1ccc(-n2c(C)ccc2C)c(N)c1 | 6 | 0.92 | · | · | · | ·
O=C1NC(=S)N(c2ccccc2)C(=O)/C1=C/c1ccc(-c2ccc(Cl)c(C(=O)O)c2)o1 | 93* | 1 | 40 | 90* | 0.95 | 0.78*
Cn1cc(C=C2C(=O)NC(=S)NC2=O)c2ccccc21 | -2 | 1 | · | · | · | ·
CSc1ccc(S(=O)(=O)N(CC(=O)Nc2cccc(Br)c2)c2ccc(C)cc2)cc1 | 10 | 0.85 | · | · | · | ·
O=C(Nc1cc(Cl)cc(Cl)c1)C(c1ccccc1)c1ccccc1 | -7 | 1.1 | · | · | · | ·
O=C(CCCC(=O)OCC(F)(F)C(F)F)Nc1ccc(F)cc1F | 3 | 1.1 | · | · | · | ·
Cc1ccc(N2C(=O)NC(=O)/C(=C\c3ccc(O)c(Br)c3)C2=O)cc1 | 19 | 1.1 | · | · | · | ·
O=C(CC(Nc1ccc(Br)cc1)c1ccc(F)cc1)c1ccccc1 (stereo not drawn) | 11 | 0.98 | · | · | · | ·
CC(C)COc1ccc(C(=O)Nc2cccc3ccccc23)cc1 | 23 | 1.1 | · | · | · | ·
O=C(Nc1ccc(F)cc1)/C(=C\c1cccs1)NC(=O)c1ccccc1 | 2 | 1 | · | · | · | ·
